High-throughput results: PubChem, several laboratories
Cl transport mod: modulates chloride dependent transport by human KCC2; Q9H2X9; KCC2 cells, thallium flux FluoZin-2 fluorescence; B-score of Tl+ flux slope (higher = more flux/activation; lower = inhibition) at 10 µM; hit rate 2.2% among 190,000;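 active = thallium flux slope and its plate-corrected score both differing from the plate sample mean at a set confidence after two filtering rounds, in either direction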;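 also: slope of fluorescence scaled to starting intensity during 10 to 20 s after thallium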
WT yeast gro inh: growth inhibition of WT yeast, mitochondrial fusion screen | mitochondrial fusion phenotypic screen, WT strain | inhibition, % at 10 µM | hit rate 2.1% among 190,000; in the data active = inhibition above about 58%; tested in S. cerevisiae
Lmaj promast: reduces viability of Leishmania major promastigotes. inhibition, % at 10 µM. hit rate 9% among 200,000. resazurin fluorescence viability; in the data active = inhibition above about 50%;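 also: promastigotes grown with compound for 44 hours at 28 °C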
ROMK mod: modulators of human ROMK potassium channel; Tet-inducible ROMK, thallium flux fluorescence; actives lie on both sides; hit rate 2% among 130,000; AID 1918; P48048; B-score at 10 µM;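 active = signal ratio slope over the read window, or its plate-corrected B-score, at least 3 SD from the plate mean, either direction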;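 also: B-score of the F/F0 ratio slope over 7 to 12 s after thallium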
Target sequence (P48048 whole entry, looked up): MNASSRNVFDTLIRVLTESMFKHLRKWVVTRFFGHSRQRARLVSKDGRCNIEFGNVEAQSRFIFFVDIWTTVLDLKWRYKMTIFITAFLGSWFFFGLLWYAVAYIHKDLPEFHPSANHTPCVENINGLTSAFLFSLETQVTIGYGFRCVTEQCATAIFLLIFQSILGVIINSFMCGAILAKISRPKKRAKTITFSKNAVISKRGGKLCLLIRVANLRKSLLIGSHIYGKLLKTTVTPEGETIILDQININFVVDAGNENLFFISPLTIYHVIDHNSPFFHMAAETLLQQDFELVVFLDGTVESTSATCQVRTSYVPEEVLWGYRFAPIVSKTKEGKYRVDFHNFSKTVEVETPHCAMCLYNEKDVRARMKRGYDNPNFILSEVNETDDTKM
m-calpain inh: calpain II (pig) inhibition | purified calpain II, fluorogenic peptide substrate, 30 min | inhibition, % at 16 µM | hit rate 0.37% among 220,000 | AID 1236;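 active = inhibition above about 50%, limit read from the data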
Of the large screens only hits and unclear results are named; the others gave an inactive call. Sampled rows, rich in hits. Any-hit rate of the full collection: about 12%.

O=C(CNC(=O)c1ccc(-c2ccccc2)cc1)OCc1c(Cl)cccc1Cl	none
COC(=O)c1ccccc1NC(=O)CNc1cc(Cl)ccc1N1CCOCC1	WT yeast gro inh 64, Lmaj promast 80 (no result: ROMK mod)
COc1ccc(NC(=O)c2ccc(-c3ccccc3C(F)(F)F)o2)cc1	WT yeast gro inh 67
CCn1nnc(-c2ccc(N)cc2)n1	none
CCCC(=O)N1CCN(Cc2ccc3c(c2)OCO3)CC1	none
O=C(O)c1ccc(N/N=C/c2ccc(OC(=O)c3cccc(Cl)c3)cc2)cc1	m-calpain inh 54.6 (no result: WT yeast gro inh, Lmaj promast, ROMK mod)
Cn1cc(SCC(=O)NCCc2ccccc2)c2ccccc21	none
O=S(=O)(NC1CCN(Cc2ccccc2)CC1)c1cccc2cccnc12	Lmaj promast 66.7 (no result: ROMK mod)
COc1ccccc1CC(=O)N(CCC#N)CCC#N	none (no result: ROMK mod)
COc1ccc(-c2nn(C)c3sc(C(=O)N4CCOCC4)cc23)cc1OC	none (no result: ROMK mod)
OCCC1CN(Cc2cc(F)ccc2-n2cccn2)CCN1C1CCCC1 (stereo not given)	none (no result: WT yeast gro inh, Lmaj promast, ROMK mod)
O=C(C1=C[C@@H](c2ccc(Br)cc2)C[C@@H](OCc2ccc(CO)cc2)O1)N1CCN(Cc2ccc3c(c2)OCO3)CC1	Lmaj promast 56 (no result: ROMK mod)
O=C(NC(=S)N1CCc2ccccc21)c1ccccc1Br	Cl transport mod 60 (no result: ROMK mod)
Nc1ccc2nc(-c3ccccn3)[nH]c2c1	none (no result: ROMK mod)
CC(C)(C)c1ccc(C2C3=C(CCCC3=O)NC3=C2C(=O)c2ccccc23)cc1 (stereo not given)	Lmaj promast 88.2
CCOc1c2ccc(C(=O)NCc3ccccc3OC)cc2nn1CC	none (no result: ROMK mod)
COc1ccc(C(CC(=O)O)NC(=O)COc2ccccc2)cc1 (stereo not given)	none (no result: ROMK mod)
CCOc1ccc(NC(=O)C2CC(C)=C(C)CC2C(=O)O)cc1 (stereo not given)	Lmaj promast 81
O=C(COc1c(Br)cc(Br)c2cccnc12)Nc1ccccc1F	none
COc1cc2c(cc1OC)-c1cc3ccc4c(c3c[n+]1CC2)OCO4	WT yeast gro inh 60 (no result: ROMK mod)
CCn1nc(C)c(CNC(=O)CC2C(=O)NCCN2CC(C)C)c1C (stereo not given)	none
CCOC(=O)C1CCCN(Cc2cccc(Cl)c2)C1 (stereo not given)	none (no result: ROMK mod)
Cc1nnc(SCC(=O)NCc2ccc(F)cc2)[nH]c1=O	none
Cc1c(Cl)c([N+](=O)[O-])nn1Cc1ccc(C(=O)Nc2ccc(Cl)cn2)o1	none
Cc1cc(C)n2nc(C(=O)NCCc3ccccc3)nc2n1	none
CC(=O)c1c(C)[nH]c(C(=O)CSc2ncnc3sc(-c4ccccc4)cc23)c1C	Cl transport mod 29, Lmaj promast 74 (no result: ROMK mod)
CCOC(=O)N1CCN(C(=O)COc2ccc(Cl)cc2)CC1	none
OCCNc1nc(Nc2ccccc2)nc2ccccc12	Lmaj promast 99.7
O=C1CC(/C=C/c2ccccc2)=Nc2ccccc2N1	Lmaj promast 84 (no result: Cl transport mod)
CCc1cccc(C)c1NC(=S)NCC(c1cccnc1)N(C)C (stereo not given)	none
Cc1cc(N2CCCC2)nc2ccc(NC(=S)NCCCN3CCC(C)CC3)cc12	Lmaj promast 100.2
CCCC1N2CC3([N+](=O)[O-])CN1CC([N+](=O)[O-])(C2)C3(C)C (stereo not given)	none (no result: ROMK mod)
O=S1(=O)N=C(N/N=C/c2ccc(Br)o2)c2ccccc21	none
O=C1CC(c2cccc(Oc3ccccc3)c2)NC(=O)N1 (stereo not given)	none (no result: ROMK mod)
Cc1cccc(C(=O)O/N=C(\N)c2ccc(Br)cc2)c1	none
O=c1c2ccccc2[nH]c(=S)n1CCN1CCN(Cc2ccccc2)CC1	Cl transport mod 15
O=C(Cc1ccccc1)NCCSC1CCCCC1	none
O=C(CNC(=S)N(Cc1ccccc1)Cc1ccccc1F)NCc1ccccc1	WT yeast gro inh 75, m-calpain inh 54
Fc1ccc(NC(=S)N2CCCC2)cc1Cl	Lmaj promast 95
Cc1cccc2sc(NNC(=O)c3cc(=O)c4ccccc4o3)nc12	none (no result: ROMK mod)
COc1ccc(N(C)S(=O)(=O)c2cccc(C(=O)OC(C(=O)Nc3cc(C)cc(C)c3)c3ccccc3)c2)cc1 (stereo not given)	Lmaj promast 96
CCC(C)(C)NC(=O)C(c1cccnc1)N(C(=O)c1csnn1)c1ccccc1 (stereo not given)	none
CCCCCc1cc(=O)oc2c(C(CCN3CCCCC3)c3ccc(OC)cc3)c(OC)cc(OC)c12 (stereo not given)	none (no result: WT yeast gro inh, Lmaj promast, ROMK mod)
CCSc1nnc(-c2cc(Br)ccc2NC(C)=O)c(=O)[nH]1	none (no result: WT yeast gro inh, Lmaj promast)
CCOc1ccc(NC(=S)NC(C)CCc2ccccc2)cc1 (stereo not given)	WT yeast gro inh 61.1
O=C(CCN1C(=O)C2C3C=CC(C3)C2C1=O)N1CCN(c2cccc(Cl)c2)CC1 (stereo not given)	Lmaj promast 56 (no result: Cl transport mod, ROMK mod)
CN1C[C@@H]2C(c3ccc(C(F)(F)F)cc3)C3(c4ccc(C#N)cc4)CC2(C3)[C@H]1c1ccccc1 (stereo not given in full)	none (no result: WT yeast gro inh, Lmaj promast, ROMK mod)
CCOC(=O)c1cnc(-n2nc(C)cc2C)nc1NCc1ccccc1	WT yeast gro inh 65, Lmaj promast 90 (no result: Cl transport mod)
COc1cccc(-n2nc(C#N)c(Cl)cc2=O)c1	WT yeast gro inh 77.2, Lmaj promast 100.2 (no result: Cl transport mod)
CC1CCN(CCCCOc2ccc(C(=O)c3ccccc3)cc2)CC1	Lmaj promast 99
COc1ccc(S(=O)(=O)N2CCCCC2)cc1NC(=S)Nc1ccccc1	Lmaj promast 84.0
CCc1c(C)nc2cc(-c3cc(OC)cc(OC)c3)nn2c1N1CCCC1	none
Cc1cccc(Cn2c(=O)n(Cc3ccco3)c(=O)c3ccccc32)c1	m-calpain inh 54.7
COc1cc(CNc2ccc(O)cc2)cc(Br)c1OCc1ccccc1	m-calpain inh 64
COC(=O)Cc1cn(-c2ncc(C(F)(F)F)cc2Cl)c2ccccc12	WT yeast gro inh 84.2
O=C(NCc1ccccc1Cl)c1cnccn1	WT yeast gro inh 75 (no result: ROMK mod)
O=C(NCCO)C(=O)NCC1OCCCN1S(=O)(=O)c1cccs1 (stereo not given)	Lmaj promast 56
COc1ccccc1NC(=O)/C=C1\SCC(=O)N1C	Lmaj promast 100
CCCCOC(=O)C1=C(C)Nc2ncnn2C1c1ccc(OC)c(OC)c1 (stereo not given)	Lmaj promast 75 (no result: ROMK mod)
CC(C)c1ccc(NC(=S)NCCc2c[nH]c3ccccc23)cc1	WT yeast gro inh 67 (no result: ROMK mod)
Cc1cc(N2CCN(c3ccccc3Cl)CC2)n2cc(-c3ccccc3)nc2n1	WT yeast gro inh 74 (no result: ROMK mod)
CC(=O)c1ccccc1NS(=O)(=O)c1ccccc1Cl	none
CC(C)CCNCC(=O)NC(c1ccccc1)c1ccccc1	none
O=C(CNC(=O)c1ccc(F)cc1)Nc1ccccc1C(F)(F)F	none (no result: WT yeast gro inh, Lmaj promast, ROMK mod)
COc1ccc(N=C2SC(CC(=O)Nc3ccccc3OC)C(=O)N2Cc2ccco2)cc1 (stereo not given)	Lmaj promast 99.2
CCCC(=O)Nc1ccccc1NC(=O)c1ccc(OCC)c(OCC)c1	none
CCCNC(=O)CNC(=S)N(Cc1cc(OC)c(OC)c(OC)c1)C1CCCC1	Lmaj promast 54
C=CCc1ccc(OCCCCNC(C)CC)c(OC)c1 (stereo not given)	Lmaj promast 90
COc1ccc(OCC(=O)N/N=C(\C)c2cccs2)cc1	none (no result: WT yeast gro inh, Lmaj promast, ROMK mod)
O=C(c1ccc(S(=O)(=O)c2ccccc2)cc1)N1CCc2ccccc2C1	none
COc1cc(COCC(O)CN2CCOCC2)cc(OC)c1OC (stereo not given)	none (no result: Cl transport mod, ROMK mod)
